# Source: the supplement of paper PMC9950053
# Structures can show the parent of a compound that is named as a salt.
# Test system: Danio rerio larvae (5 dpf)
# Assay: habituation (activity change first vs second 5 min of 1-s interval sound, period 17) minus DMSO control (percentage points); higher = larger habituation measure than DMSO larvae
# Details: 10 µM; exposure time: 3 h pre-incubation + 3 h imaging
# Experimental: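 Wild-type 5 dpf zebrafish larvae (n=48 per drug, 96-well plates, 28.5 °C) were exposed to Tocris FDA-approved library compounds at 10 µM (0.1% DMSO) for 3 h before and 3 h during imaging. Images were taken every 6 s during visual (moving coloured lines) and acoustic stimuli, and larvae were tracked with the DeepLabCut-based Z-LaP Tracker. Each behavioural measure is the treated-group mean minus the DMSO vehicle control mean (n=844), in percentage points. This mapping covers compounds with 4-character plate codes.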
row,Structure (SMILES),habituation
1,N[C@@H]1C[C@H]1c1ccccc1 [Tranylcypromine hydrochloride],-2.8
2,COc1cc2c(cc1OC)C1CC(=O)C(CC(C)C)CN1CC2 (stereo unspecified) [Tetrabenazine],0.576
3,Cc1cccc([C@H](C)c2c[nH]cn2)c1C [Dexmedetomidine hydrochloride],-10.4
4,C=C1C[C@@H]2[C@H](CC[C@]3(C)C(=O)CC[C@@H]23)[C@@]2(C)C=CC(=O)C=C12 [Exemestane],-2.71
5,CN1C[C@H](C(=O)N[C@]2(C)O[C@@]3(O)[C@@H]4CCCN4C(=O)[C@H](Cc4ccccc4)N3C2=O)C[C@@H]2c3cccc4[nH]cc(c34)C[C@H]21 [Dihydroergotamine mesylate],2.38
6,CCN(C)C(=O)Oc1cccc([C@H](C)N(C)C)c1 [Rivastigmine tartrate],0.0925
7,O=c1[nH]c2ccccc2n1C1CCN(CCCC(c2ccc(F)cc2)c2ccc(F)cc2)CC1 [Pimozide],-10.2
8,CC[C@@H](C(N)=O)N1CCCC1=O [Levetiracetam],-2
9,CC(C)C[C@H]1C(=O)N2CCC[C@H]2[C@]2(O)O[C@](NC(=O)[C@@H]3C=C4c5cccc6[nH]c(Br)c(c56)C[C@H]4N(C)C3)(C(C)C)C(=O)N12 [Bromocriptine mesylate],-1.05
10,C=CCN1C[C@H](C(=O)N(CCCN(C)C)C(=O)NCC)C[C@@H]2c3cccc4[nH]cc(c34)C[C@H]21 [Cabergoline],5.7
11,CC(O)(CS(=O)(=O)c1ccc(F)cc1)C(=O)Nc1ccc(C#N)c(C(F)(F)F)c1 (stereo unspecified) [Bicalutamide],-6.13
